This passage reports outcome and AC50 results from PubChem BioAssay (EPA / NIEHS).

Experiment [1] concerns the target Paired box protein Pax-6 (Homo sapiens) (UniProt P26367). The experiment can be described thus: ATG_Pax6_CIS: Attagene CIS-FACTORIAL HepG2 Assay for human Paired Box 6 (PAX6) (AID 2282956). Particulars: HepG2 CIS-FACTORIAL PAX6 reporter transcription, RNA readout; actives raise or lower the signal. The procedure, abridged: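 DMSO-referenced bidirectional fits of reporter mRNA fluorescence; HepG2 with transient cis-promoter MRTUs, 24 h post-dose, RT-PCR plus capillary electrophoresis detection.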

Experiment [2] can be described thus: ATG_PPRE_CIS: Attagene CIS-FACTORIAL HepG2 Assay for human Peroxisome Proliferator-activated Response Element (PPRE) (AID 2282958). Particulars: HepG2 PPRE cis-element reporter, Attagene transcription factor profiling; actives raise or lower the signal. Put shortly:
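After human HepG2 hepatoma cells were transiently transfected with cis-promoter reporter constructs, they were exposed to test chemicals for 24 hours. Reporter RNA was then reverse-transcribed, PCR-amplified, FAM-labeled, HpaI-digested and quantified by capillary electrophoresis.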

Experiment [3] in a line: ATG_RORE_CIS: Attagene CIS-FACTORIAL HepG2 Assay for human RAR-related Orphan Receptor Element (RORE) (AID 2282959). Particulars: HepG2 Attagene cis-factorial RORE reporter, mRNA; actives raise or lower the signal. The procedure, abridged: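 Measured here: transcript induction of a cis-regulated reporter in HepG2 cells transiently transfected via FuGene 6. After 24 h, RNA was processed by RT-PCR and fluorescent capillary electrophoresis; DMSO defined baseline activity.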

Experiment [4] is described as follows: ATG_Sox_CIS: Attagene CIS-FACTORIAL HepG2 Assay for human SRY-box transcription factor (SOX) (AID 2282960). Particulars: HepG2 Attagene cis-factorial SOX reporter, mRNA; actives raise or lower the signal. The procedure, abridged: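 Using transiently transfected HepG2 cells, reporter transcription driven by cis elements was assessed 24 h after dosing. Signal was fluorescence of capillary-separated RT-PCR products, with DMSO defining baseline activity.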

The nature of experiment [5]: ATG_SREBP_CIS: Attagene CIS-FACTORIAL HepG2 Assay for human Sterol Regulatory Element Binding (SREBP) (AID 2282962). The note with it: HepG2 Attagene cis-factorial SREBP reporter, mRNA; actives raise or lower the signal. The procedure, abridged: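 In this cis-format assay, HepG2 liver cells express reporters controlled by promoter elements responsive to native transcription factors. Exposure lasts 24 h; reporter mRNA fluorescence from capillary electrophoresis gives the signal, fitted bidirectionally against DMSO.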

Experiment [6] addresses Signal transducer and activator of transcription 3 (Homo sapiens) (UniProt P40763). The experiment can be described thus: ATG_STAT3_CIS: Attagene CIS-FACTORIAL HepG2 Assay for human Signal Transducer and Activator of Transcription 3 (STAT3) (AID 2282963). The note with it: HepG2, Attagene cis-factorial STAT3 reporter transcription; actives raise or lower the signal. The procedure, abridged: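 Uses human liver HepG2 transiently carrying cis-regulated reporter transcription units. Following 24 h dosing, reporter mRNA induction was detected by RT-PCR and capillary electrophoresis, analysed bidirectionally versus DMSO.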

Experiment [7] in a line: ATG_TA_CIS: Attagene CIS-FACTORIAL HepG2 Assay for human TA Basal Promoter (AID 2282964). Particulars: HepG2 Attagene CIS-factorial TA basal promoter reporter; actives raise or lower the signal. Put shortly: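 Transient MRTU transfection of HepG2 preceded 24 h compound exposure. Reporter mRNA levels were then read by RT-PCR with capillary electrophoresis, and this background-control endpoint was fitted bidirectionally to DMSO.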

The nature of experiment [8]: ATG_TCF_b_cat_CIS: Attagene CIS-FACTORIAL HepG2 Assay for human T-Cell-Factor with beta-catenin (TCF/b-cat) (AID 2282965). The note with it: HepG2 TCF/beta-catenin cis-reporter transcription, actives raise or lower the signal. Put shortly:
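HepG2 cells transiently transfected with multiple cis-promoter-regulated reporter transcription units, so endogenous transcription factor activity is measured. Reporter mRNA read 24 hours after dosing by RT-PCR, fluorescent labelling and capillary electrophoresis; bidirectional fitting against DMSO.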

Experiment [9] can be described thus: ATG_TAL_CIS: Attagene CIS-FACTORIAL HepG2 Assay for human TAL Basal Promoter (AID 2282966).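 Also: background control endpoint measuring basal TAL promoter reporter mRNA not a specific factor.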 The note with it: HepG2 Attagene cis-factorial TAL promoter reporter; actives raise or lower the signal. Put shortly: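 Background-control endpoint: basal TAL promoter reporter transcripts in transiently transfected HepG2, measured 24 h after dosing. Read-out by RT-PCR with fluorescent primer extension and capillary electrophoresis; gain or loss of signal fitted relative to DMSO.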

The nature of experiment [10]: ATG_TGFb_CIS: Attagene CIS-FACTORIAL HepG2 Assay for human Transforming Growth Factor (TGF) (AID 2282967). The note with it: HepG2 Attagene CIS TGFb reporter, mRNA transcription; actives raise or lower the signal. The procedure, abridged: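 After a 24-hour incubation with compound, transfected HepG2 cells were lysed for RNA; reporter cDNA was amplified, fluorescently end-labeled and separated by CE. DMSO served as baseline for bidirectional fits.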

A short description of experiment [11]: ATG_VDRE_CIS: Attagene CIS-FACTORIAL HepG2 Assay for human Vitamin D Receptor Element (VDRE) (AID 2282968). Particulars: HepG2 VDRE cis-reporter transcription, actives raise or lower the signal. Put shortly:
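Transfected HepG2 reporter cells, chemical treatment 24 h. RNA isolated, cDNA amplified with reporter-specific primers, products analysed by capillary electrophoresis. Endpoint fitted in both directions versus DMSO.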

The target of experiment [12] is X-box-binding protein 1 (Homo sapiens) (UniProt P17861). The experiment can be described thus: ATG_Xbp1_CIS: Attagene CIS-FACTORIAL HepG2 Assay for human X-box Binding Protein 1 (XBP1) (AID 2282972). The note with it: HepG2 XBP1 cis-element reporter, Attagene multiplex; actives raise or lower the signal. The procedure, abridged:
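Changes in reporter transcript abundance, read by RT-PCR and capillary electrophoresis, reflect endogenous transcription factor activity. Transfected HepG2 cells received compound for 24 hours; DMSO defined baseline for bidirectional analysis.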

Experiment [13] concerns the target Transcription factor Sp1 (Homo sapiens) (UniProt P08047). Kind of experiment: ATG_Sp1_CIS: Attagene CIS-FACTORIAL HepG2 Assay for human Specificity Protein 1 (Sp1) (AID 2282961). The note with it: HepG2 Sp1 cis-reporter transcription, actives raise or lower the signal. Put shortly:
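After transient transfection of HepG2 cells with cis-promoter reporter units and 24 h chemical treatment, reporter transcripts were quantified by RT-PCR and capillary electrophoresis fluorescence. Gain- and loss-of-signal fitted against DMSO.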

Experiment [14] deals with Nuclear receptor subfamily 1 group I member 3 (Homo sapiens) (UniProt Q14994). The experiment can be described thus: ATG_CAR_TRANS: Attagene TRANS-FACTORIAL HepG2 Assay for human Constitutive Androstane Receptor (CAR) (AID 2282969; active = hit-call score of the fitted dose curve at least 0.9, where 1 is the maximum;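 also: activators raise reporter mRNA above DMSO so AC50 marks induction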). The note with it: HepG2 Attagene TRANS-FACTORIAL CAR reporter. Put shortly:
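Steps: transient transfection of HepG2 with multiple GAL4-UAS reporter units; 24 h compound incubation; RNA isolation, RT-PCR, 6-FAM primer extension, HpaI digest; capillary electrophoresis. Gain-of-signal relative to DMSO negative control.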

The nature of experiment [15]: ATG_GAL4_TRANS: Attagene TRANS-FACTORIAL HepG2 Assay for GAL4 (Internal Marker) (AID 2282976; active = hit-call score of the fitted dose curve at least 0.9, where 1 is the maximum). The note with it: HepG2 Attagene TRANS GAL4 internal marker reporter. Put shortly:
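In transfected human HepG2 liver cells dosed 24 h, GAL4 reporter mRNA serves as a baseline marker. Detection by RT-PCR with fluorescent capillary electrophoresis, activity fitted upward relative to DMSO.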

Experiment [16] is described as follows: ATG_M_19_TRANS: Attagene TRANS-FACTORIAL HepG2 Assay for M19 Transcription Factor (Internal Marker) (AID 2282974; active = hit-call score of the fitted dose curve at least 0.9, where 1 is the maximum). Particulars: HepG2 Attagene TRANS-FACTORIAL M19 internal marker reporter. Put shortly: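 Gain-of-signal in reporter mRNA, relative to DMSO, was scored from capillary electrophoresis fluorescence. HepG2 cells carried transiently transfected multiple reporter transcription units and were incubated with test chemicals for 24 h.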

Results filed as inconclusive are left out. Active and inactive are the calls of the source. The calls were made as follows, unless noted: active = hit-call score of the fitted dose curve at least 0.9, where 1 is the maximum; inactive = score below 0.9.

Chain of Nuclear receptor subfamily 1 group I member 3 (Homo sapiens) (Q14994 whole entry, looked up, the tested form may be a part): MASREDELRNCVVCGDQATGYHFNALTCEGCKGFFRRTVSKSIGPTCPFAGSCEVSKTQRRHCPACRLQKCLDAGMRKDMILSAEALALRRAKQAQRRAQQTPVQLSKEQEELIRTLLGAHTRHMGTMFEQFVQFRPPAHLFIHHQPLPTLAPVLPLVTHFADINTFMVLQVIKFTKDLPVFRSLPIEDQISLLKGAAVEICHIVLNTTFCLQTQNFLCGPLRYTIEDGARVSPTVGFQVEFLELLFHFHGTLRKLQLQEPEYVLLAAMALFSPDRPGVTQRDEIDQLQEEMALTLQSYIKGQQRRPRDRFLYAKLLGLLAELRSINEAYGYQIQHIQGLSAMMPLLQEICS
Chain of X-box-binding protein 1 (Homo sapiens) (P17861 whole entry, looked up): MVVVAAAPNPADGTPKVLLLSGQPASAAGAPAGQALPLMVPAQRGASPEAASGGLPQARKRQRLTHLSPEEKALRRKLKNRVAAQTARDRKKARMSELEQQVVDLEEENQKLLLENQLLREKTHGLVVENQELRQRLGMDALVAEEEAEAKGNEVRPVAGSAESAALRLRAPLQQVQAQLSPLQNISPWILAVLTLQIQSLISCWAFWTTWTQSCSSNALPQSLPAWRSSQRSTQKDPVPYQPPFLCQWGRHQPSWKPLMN
Chain of Signal transducer and activator of transcription 3 (Homo sapiens) (P40763 whole entry, looked up): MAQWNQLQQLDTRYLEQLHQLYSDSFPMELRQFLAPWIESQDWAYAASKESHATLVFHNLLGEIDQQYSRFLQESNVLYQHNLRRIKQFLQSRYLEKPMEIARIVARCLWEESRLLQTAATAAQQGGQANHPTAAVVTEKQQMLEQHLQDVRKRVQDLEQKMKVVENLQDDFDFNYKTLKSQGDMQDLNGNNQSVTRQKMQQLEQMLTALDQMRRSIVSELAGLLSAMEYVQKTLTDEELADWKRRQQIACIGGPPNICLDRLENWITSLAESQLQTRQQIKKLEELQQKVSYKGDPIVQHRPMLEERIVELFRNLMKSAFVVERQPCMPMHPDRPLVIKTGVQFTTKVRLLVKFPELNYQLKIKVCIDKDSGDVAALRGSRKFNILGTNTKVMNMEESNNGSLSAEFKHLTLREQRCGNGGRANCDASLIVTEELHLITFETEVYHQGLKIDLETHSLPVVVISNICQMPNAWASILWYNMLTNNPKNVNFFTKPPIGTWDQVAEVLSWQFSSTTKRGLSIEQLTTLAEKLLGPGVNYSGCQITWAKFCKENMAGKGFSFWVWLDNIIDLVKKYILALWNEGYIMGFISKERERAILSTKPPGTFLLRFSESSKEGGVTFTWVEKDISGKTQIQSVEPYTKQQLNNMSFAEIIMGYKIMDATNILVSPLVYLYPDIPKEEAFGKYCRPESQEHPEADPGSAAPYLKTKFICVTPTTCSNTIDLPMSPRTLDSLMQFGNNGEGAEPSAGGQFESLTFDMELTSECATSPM
Chain of Transcription factor Sp1 (Homo sapiens) (P08047 whole entry, looked up): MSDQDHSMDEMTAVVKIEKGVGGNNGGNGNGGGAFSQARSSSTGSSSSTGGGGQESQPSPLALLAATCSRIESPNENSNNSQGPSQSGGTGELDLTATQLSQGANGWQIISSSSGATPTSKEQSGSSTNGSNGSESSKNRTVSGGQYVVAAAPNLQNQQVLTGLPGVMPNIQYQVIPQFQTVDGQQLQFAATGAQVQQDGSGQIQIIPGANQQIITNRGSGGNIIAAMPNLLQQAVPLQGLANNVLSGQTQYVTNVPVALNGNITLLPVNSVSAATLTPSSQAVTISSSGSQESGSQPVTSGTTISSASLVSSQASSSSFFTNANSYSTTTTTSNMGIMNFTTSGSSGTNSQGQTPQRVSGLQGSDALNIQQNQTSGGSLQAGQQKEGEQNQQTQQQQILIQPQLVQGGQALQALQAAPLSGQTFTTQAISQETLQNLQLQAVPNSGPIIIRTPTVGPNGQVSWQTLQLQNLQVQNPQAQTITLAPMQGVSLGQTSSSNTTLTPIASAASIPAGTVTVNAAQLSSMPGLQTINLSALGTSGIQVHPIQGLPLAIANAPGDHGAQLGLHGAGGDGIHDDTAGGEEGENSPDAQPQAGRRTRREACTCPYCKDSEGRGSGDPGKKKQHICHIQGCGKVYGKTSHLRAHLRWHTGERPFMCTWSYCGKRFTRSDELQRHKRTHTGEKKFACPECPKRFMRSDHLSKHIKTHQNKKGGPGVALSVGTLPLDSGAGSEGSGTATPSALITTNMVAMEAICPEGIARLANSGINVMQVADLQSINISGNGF
Chain of Paired box protein Pax-6 (Homo sapiens) (P26367 whole entry, looked up): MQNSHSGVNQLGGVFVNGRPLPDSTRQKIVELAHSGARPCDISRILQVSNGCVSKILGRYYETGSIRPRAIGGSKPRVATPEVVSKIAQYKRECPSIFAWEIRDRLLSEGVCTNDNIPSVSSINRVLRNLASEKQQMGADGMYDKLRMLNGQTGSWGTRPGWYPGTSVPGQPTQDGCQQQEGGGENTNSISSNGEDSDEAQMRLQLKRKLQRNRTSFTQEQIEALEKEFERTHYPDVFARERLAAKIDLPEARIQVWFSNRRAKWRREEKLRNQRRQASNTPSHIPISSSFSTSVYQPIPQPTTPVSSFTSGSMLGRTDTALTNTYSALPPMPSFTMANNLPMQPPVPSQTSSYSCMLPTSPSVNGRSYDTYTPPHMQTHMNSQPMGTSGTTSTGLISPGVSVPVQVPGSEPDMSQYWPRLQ

`CCCCCCCCCCCCCCCO`: the compound was called inactive in experiment [1], in [2], in [3], in [4], in experiment [5] and in experiment [6]. The call in experiment [7], in experiment [8], in experiment [9], in experiment [10], in experiment [11] and in experiment [12] was inactive.

Take `CC[C@H]1OC(=O)[C@H](C)[C@@H](O[C@H]2C[C@@](C)(OC)[C@@H](O)[C@H](C)O2)[C@H](C)[C@@H](O[C@@H]2O[C@H](C)C[C@H](N(C)C)[C@H]2O)[C@](C)(O)C[C@@H](C)C(=O)[C@H](C)[C@@H](O)[C@]1(C)O`: the result in experiment [1], in [3], in experiment [4], in experiment [13], in experiment [5] and in [6] was inactive. For the same compound, the outcome in experiment [7], in [8], in [9], in experiment [10], in [11] and in experiment [12] was inactive.

By AC50 is commonly meant the concentration at which the activity in the assay is half-maximal. Consider `CN(C)c1ccc(N=NS(=O)(=O)O)cc1`, for which the outcome in experiment [1], in [4], in experiment [5], in experiment [6], in [7] and in experiment [8] was inactive. Moreover, the compound was called inactive in experiment [9], in [10], in experiment [11], in experiment [14], in experiment [12] and in experiment [15]. Further, in experiment [3], the half-maximal activity concentration (AC50) was 38.6 µM (active).

With `COCCOc1cc2cc(C(=O)NC3CCN(C(C)C)CC3)n(CC(=O)Nc3ccc(Cl)cn3)c2cn1`, the AC50 in [1] is 124 µM (active); in [4], 135 µM (active); in [13], 100 µM (active); in [5] it was 26.5 µM (active); in [8], 108 µM (active); in experiment [11], 124 µM (active). The concentration at half-maximal activity (AC50) in [12] was 100 µM (active). In addition, the compound was classed as inactive in experiment [6], in experiment [7], in experiment [9] and in experiment [10].

For the compound `C[C@](N)(Cc1ccc(O)c(O)c1)C(=O)O`, the outcome in experiment [1], in [4], in experiment [13], in experiment [5], in experiment [6] and in [7] was inactive. Besides, the call in experiment [8], in experiment [9], in experiment [10], in experiment [11], in [14] and in experiment [12] was inactive.

Regarding `CCN(C(=O)c1cc(C)cc(OC[C@H](C)Nc2ccncc2)c1)C(C)C`, the compound was classed as inactive in experiment [1], in experiment [4], in experiment [6], in [7], in experiment [8] and in experiment [9]. The compound was called inactive in experiment [10], in [14] and in [12]. The AC50 in experiment [5] is 18.2 µM (active).

Regarding `CC(C)c1cccc(C(C)C)c1N1C(=O)c2ccc(O)cc2C1=O`, the AC50 in experiment [1] was 76.9 µM (active); in [2] it was 26.9 µM (active); in [4], 122 µM (active); in [5], 100 µM (active); in experiment [8], 100 µM (active); in [11], 33.9 µM (active). Moreover, the concentration at half-maximal activity (AC50) in experiment [12] was 100 µM (active). Moreover, the compound was classed as inactive in [6], in experiment [7], in experiment [9], in experiment [10] and in experiment [16].
